An excerpt weighted towards active compounds, which were near 3.1% of everything screened.
BoNT F protease: BoNT F light chain protease inhibition | 360,000 compounds, 0.22% hits | inhibition, % at 10 µM | AID 588497 | Multiplex microsphere protease cleavage assay, flow cytometry; in the data active means inhibition above about 35%, passing the limit was not always enough; inconclusive means no clear call, values can overlap the other calls; further: plate controls were buffer without enzyme for full effect and enzyme alone for no effect
PriA SSB inh: inhibitors of Klebsiella pneumoniae PriA binding to SSB C-terminal tail; inhibition, % at 33 µM; 430,000 compounds, 0.6% hits; AlphaScreen SSBct-PriA binding, biotinylated peptide; in the data active means inhibition mostly above about 37%, no sharp cut-off; inactive means mostly below about 20%;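 further: plate controls were negative control peptide for no effect and reference peptide for full effect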
Anthrax LF inh2: anthrax lethal factor protease inhibition; inhibition, % at 10 µM; 360,000 compounds, 0.12% hits; P15917; AID 588501; multiplex microsphere protease cleavage assay, LF; further: plate controls were buffer without enzyme for full effect and enzyme alone for no effect
Target sequence (P15917 whole entry, looked up): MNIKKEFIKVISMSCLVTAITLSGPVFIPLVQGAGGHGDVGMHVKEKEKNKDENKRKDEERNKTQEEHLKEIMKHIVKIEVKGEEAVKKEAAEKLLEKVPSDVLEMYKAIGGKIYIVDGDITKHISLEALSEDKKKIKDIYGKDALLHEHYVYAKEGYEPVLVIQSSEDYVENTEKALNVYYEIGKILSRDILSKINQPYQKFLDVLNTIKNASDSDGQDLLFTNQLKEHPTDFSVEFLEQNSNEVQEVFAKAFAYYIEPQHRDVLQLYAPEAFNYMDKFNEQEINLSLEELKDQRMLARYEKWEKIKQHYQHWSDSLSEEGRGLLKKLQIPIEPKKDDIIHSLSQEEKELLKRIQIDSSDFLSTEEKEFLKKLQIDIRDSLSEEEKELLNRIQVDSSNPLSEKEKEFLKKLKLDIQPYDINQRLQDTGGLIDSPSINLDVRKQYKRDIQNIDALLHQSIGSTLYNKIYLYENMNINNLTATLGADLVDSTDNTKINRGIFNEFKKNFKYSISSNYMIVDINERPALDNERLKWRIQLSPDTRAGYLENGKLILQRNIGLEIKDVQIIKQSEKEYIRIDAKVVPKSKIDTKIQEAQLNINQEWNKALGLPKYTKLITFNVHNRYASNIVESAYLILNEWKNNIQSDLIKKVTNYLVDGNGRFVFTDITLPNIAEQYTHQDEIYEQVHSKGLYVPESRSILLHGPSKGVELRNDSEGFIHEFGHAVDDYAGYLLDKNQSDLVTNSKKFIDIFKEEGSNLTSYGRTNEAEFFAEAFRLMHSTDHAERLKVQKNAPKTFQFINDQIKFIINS
BoNT-A LC inh2: inhibitors of Botulinum neurotoxin A light chain protease; inhibition, % at 10 µM; AID 588499; 360,000 compounds, 0.17% hits; multiplex microsphere protease substrate cleavage, flow cytometry; further: plate controls were buffer without enzyme for full effect and enzyme alone for no effect
Bead autofluor: compound fluorescence in toxin protease inhibitor counterscreen; AID 624483; compound autofluorescence counterscreen, microsphere flow cytometry; stronger effect = higher value; fluorescence intensity (test concentration not listed); 360,000 compounds, 3.1% hits; in the data active means fluorescence intensity above about 16000; inconclusive means no clear call, values can overlap the other calls
The depositor's hits bear a star. Unless noted, no stated cut-off is given here; in the data, active means inhibition above about 30%; inconclusive means no clear call, values can overlap the other calls; inactive means below that.

O=C(O)C(c1ccccc1)N1C(=O)/C(=C\c2ccc(-c3ccc(Br)cc3)o2)SC1=S (stereo unspecified) was read as BoNT F protease 13, PriA SSB inh -11, Anthrax LF inh2 24, BoNT-A LC inh2 65* and Bead autofluor 4524.
For O=C(OCC(F)(F)C(F)F)c1ccccc1C(=O)Oc1ccc(F)cc1F the results were BoNT F protease 3, PriA SSB inh -57, Anthrax LF inh2 0, BoNT-A LC inh2 inconclusive and Bead autofluor 20051*.
Screening Cc1ccc(/C=C2\CCC3=C2OC(N)=C(C#N)C3c2ccc(C)cc2)cc1 (stereo unspecified) returned BoNT F protease 42*, PriA SSB inh -9, Anthrax LF inh2 6, BoNT-A LC inh2 7 and Bead autofluor 10272.
`CN1C(=O)C(=Cc2ccc(N3CCCCCC3)o2)C(=O)N(C)C1=S` gave BoNT F protease 197*, PriA SSB inh -9, Anthrax LF inh2 30*, BoNT-A LC inh2 27 and Bead autofluor 14036.
`COCc1[nH]nc2c1C(c1ccnc3ccccc13)C(C#N)=C(N)O2` (stereo unspecified) gave BoNT F protease 0, PriA SSB inh -1, Anthrax LF inh2 -3, BoNT-A LC inh2 0 and Bead autofluor 16149*.
For CC(C)COC(=NS(=O)(=O)c1ccccc1)c1ccccc1 the results were PriA SSB inh -10.
`Cc1coc(NC(=O)CSc2nc(-c3ccc(Cl)cc3)cc(C(F)(F)F)c2C#N)n1` gave BoNT F protease 0, PriA SSB inh -12, Anthrax LF inh2 1, BoNT-A LC inh2 1 and Bead autofluor 16407*.
`CCOc1ccccc1-n1c(SCC(N)=O)nnc1-c1ccc(O)cc1` gave BoNT F protease 4, PriA SSB inh -12, Anthrax LF inh2 -1, BoNT-A LC inh2 2 and Bead autofluor 19710*.
COc1cc2ccccc2nn1 was read as BoNT F protease 6, PriA SSB inh -6, Anthrax LF inh2 0, BoNT-A LC inh2 -1 and Bead autofluor 6289.
Cc1ccc(C(CC(=O)N2CCNCC2)c2ccccc2)c(O)c1C (stereo unspecified) was read as BoNT F protease -15, PriA SSB inh -8, Anthrax LF inh2 0, BoNT-A LC inh2 0 and Bead autofluor 2861.
For Fc1ccc(CNn2cnnc2SCc2ccc(F)cc2)cc1 the results were BoNT F protease 1, PriA SSB inh -7, Anthrax LF inh2 14, BoNT-A LC inh2 1 and Bead autofluor 6004.
`COc1cc(C(=O)Nc2sc3c(c2C#N)CCC3)cc(OC)c1OC` gave PriA SSB inh -7.
CCn1c(CSc2nc3ccccc3[nH]2)n[nH]c1=S was read as BoNT F protease 2, PriA SSB inh -7, Anthrax LF inh2 -1, BoNT-A LC inh2 2 and Bead autofluor 23009*.
Screening C=CCn1c(=O)[nH]c2cc(C(=O)N3CCN(c4cc(C)ccc4C)CC3)ccc2c1=O returned BoNT F protease 2, PriA SSB inh -12, Anthrax LF inh2 -2, BoNT-A LC inh2 0 and Bead autofluor 16226*.
Screening Cc1cc(C(=O)NCC2CCN(c3ncccn3)CC2)no1 returned PriA SSB inh -7.
Screening CCCOc1ccccc1N1C(=O)CC(N2CCOCC2)C1=O (stereo unspecified) returned BoNT F protease -4, PriA SSB inh -11, Anthrax LF inh2 -3, BoNT-A LC inh2 0 and Bead autofluor 23760*.
Screening CC(=O)c1ccc(Br)cc1 returned PriA SSB inh -4.
Screening COCc1cc(=O)[nH]c(/N=C(\N)Nc2ccc(C)cc2)n1 returned BoNT F protease -5, Anthrax LF inh2 0, BoNT-A LC inh2 inconclusive and Bead autofluor 21003*.
Screening CC(=O)N(C(C)=O)c1c(N2CCCC2)c2ccccc2oc1=O returned BoNT F protease -1, PriA SSB inh -11, Anthrax LF inh2 -9, BoNT-A LC inh2 -2 and Bead autofluor 4493.
O=C(C1=C[C@@H](c2ccc(Br)cc2)C[C@@H](OCCCCO)O1)N1CCN(Cc2ccc3c(c2)OCO3)CC1 was read as BoNT F protease 0, PriA SSB inh -7, Anthrax LF inh2 0, BoNT-A LC inh2 0 and Bead autofluor 3589.
`CCCN1CCCc2cc(CCNC(=O)c3cccs3)ccc21` gave PriA SSB inh 63*.
O=C(Nc1ccccc1F)c1cc(C2CCN(C(=O)c3c[nH]c(=O)c(Cl)c3)CC2)[nH]n1 was read as PriA SSB inh 98*.
Screening O=C(c1ccc(Br)o1)N1CCN=C1SCc1cccc([N+](=O)[O-])c1 returned PriA SSB inh -9.

Assay outcomes (PubChem BioAssay)
